Records with an inconclusive call do not appear. A call without a number means that no potency is given here. A number with no mark means an inactive call. The source made the active and inactive calls. Calls follow the shape of the dose curve; as a rule, active = well fitted inhibition curve with a large enough effect in the repeat runs; inconclusive = weak or mixed curves; inactive = flat fitted curve, though single readings scatter.
What follows are compounds tested against Voltage-gated inwardly rectifying potassium channel KCNH2 (Homo sapiens) (UniProt Q12809) (assay: Human Ether-a-go-go-Related Gene (hERG) channel small molecule antagonists: fluorescence cell-based qHTS assay (AID 1671200; also: nearly all actives have a fitted effect of over 50% in size;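 as to activity change, negative = inhibition: hERG-expressing U2OS cells given a thallium stimulus after FluxOR II dye loading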)). Details: hERG-U2OS cells, FluxOR thallium flux fluorescence; series mostly up to 76.8 µM.
In short: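 In this thallium-flux screen, overnight-cultured U2OS cells bearing the channel are dye-loaded in darkness for an hour, rested 10 min at room temperature, and then monitored kinetically at 480/540 nm for two minutes post-stimulus.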
Potency is read from the fitted curve at half-maximal effect.

Sequence of Voltage-gated inwardly rectifying potassium channel KCNH2 (Homo sapiens) (Q12809 whole entry, looked up): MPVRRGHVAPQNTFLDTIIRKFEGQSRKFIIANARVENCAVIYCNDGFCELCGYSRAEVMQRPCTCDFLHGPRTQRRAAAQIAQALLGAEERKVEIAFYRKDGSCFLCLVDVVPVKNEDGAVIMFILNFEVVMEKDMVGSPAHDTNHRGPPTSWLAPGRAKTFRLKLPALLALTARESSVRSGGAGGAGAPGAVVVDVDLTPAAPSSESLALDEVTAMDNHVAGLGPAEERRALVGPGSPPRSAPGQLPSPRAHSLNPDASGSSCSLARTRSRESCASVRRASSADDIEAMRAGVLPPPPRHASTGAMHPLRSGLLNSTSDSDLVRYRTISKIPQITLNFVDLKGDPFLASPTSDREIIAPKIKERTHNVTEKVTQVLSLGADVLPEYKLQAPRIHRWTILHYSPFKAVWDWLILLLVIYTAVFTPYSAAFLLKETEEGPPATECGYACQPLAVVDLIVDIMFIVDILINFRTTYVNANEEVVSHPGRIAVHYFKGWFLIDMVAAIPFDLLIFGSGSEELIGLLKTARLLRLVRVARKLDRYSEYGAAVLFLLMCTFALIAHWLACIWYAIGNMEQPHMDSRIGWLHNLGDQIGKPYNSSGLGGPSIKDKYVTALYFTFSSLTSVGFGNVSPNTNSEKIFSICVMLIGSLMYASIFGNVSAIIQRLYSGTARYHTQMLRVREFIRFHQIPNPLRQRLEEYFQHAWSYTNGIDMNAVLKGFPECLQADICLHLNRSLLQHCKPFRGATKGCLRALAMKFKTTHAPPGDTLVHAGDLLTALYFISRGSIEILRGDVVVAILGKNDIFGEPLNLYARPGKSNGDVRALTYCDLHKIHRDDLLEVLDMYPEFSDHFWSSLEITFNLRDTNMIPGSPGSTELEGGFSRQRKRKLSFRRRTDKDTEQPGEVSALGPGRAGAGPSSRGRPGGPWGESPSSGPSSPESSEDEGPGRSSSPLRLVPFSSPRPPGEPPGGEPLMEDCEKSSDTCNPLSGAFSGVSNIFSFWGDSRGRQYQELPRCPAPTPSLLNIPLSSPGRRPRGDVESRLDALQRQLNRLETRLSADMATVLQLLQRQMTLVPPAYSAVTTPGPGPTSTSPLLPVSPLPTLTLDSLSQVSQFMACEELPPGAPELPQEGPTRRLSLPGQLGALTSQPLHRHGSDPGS

Structure (SMILES) | Potency | activity change, negative = inhibition
[O-][n+]1ccc(Cl)cc1 | inactive | 
O=C(O)c1ccc2c(c1)nc(C(=O)NC1CCN(C3CC3)CC1)n2Cc1cc(-c2ccc(Cl)s2)on1 |  | -1.6% [at 15.8 µM]
CCCC(=O)OCc1ccccc1 | inactive | 
O=C(O)c1ccccc1[N+](=O)[O-] | inactive | 
O=c1c2ccccc2oc2ccccc12 | inactive | 
CCOc1ccc2c(c1)C(C)CC(C)(C)N2 (configuration not stated) | inactive | 
NC(=O)c1ccccc1 | inactive | 
CC(C(=O)O)c1ccc2c(c1)Cc1cccnc1O2 (configuration not stated) | inactive | 
Clc1cc(Cl)c2c(c1)N=C1CCCCCN1C2 | 9.52 µM (active) | 
CCCC1CCCC(=O)O1 (configuration not stated) | inactive | 
CCCCCCCCCCCCSCCOCCO | inactive | 
CCCCCCOC(=O)c1ccccc1 | inactive | 
C/C(=C\C(C)CC(C)CC(C)C)C1CC(=O)OC1=O (configuration not stated) | inactive | 
CCOc1ccccc1O | inactive | 
FC1(F)C(F)(F)C(F)(F)C2(F)C(F)(C1(F)F)C(F)(F)C(F)(F)C1(F)C(F)(F)C(F)(F)C(F)(F)C(F)(F)C12F (configuration not stated) | inactive | 
CCCCCCCCS | inactive | 
CCCCOC(=O)CC#N | inactive | 
O=C1C=CCCC1 | inactive | 
O=C1OC(=O)C2CC=CCC12 (configuration not stated) | inactive | 
COC=O |  | -1.77% [at 6.97 µM]
CC(CCl)OC(C)CCl (configuration not stated) | inactive | 
Nc1ccc(-c2ccc(F)cc2)cc1 | inactive | 
SCCOCCOCCS | inactive | 
CCCC1CCOC(C)S1 (configuration not stated) | inactive | 
CCCC(=O)OCCC(C)C | inactive | 
CC(C(=O)O)c1ccc(/C=C2\CCCCC2=O)cc1 (configuration not stated) | inactive | 
O=C(O)c1c2ccccc2cc2ccccc12 | inactive | 

From PubChem BioAssay (Tox21)
